Reference: PubChem BioAssay (NCATS)
Records with an inconclusive call do not appear. Where a call stands in place of a potency, no number is given. Activity calls are given as the source filed them. Calls come from the whole dose curve; as a rule, active = well fitted inhibition curve with a large enough effect; inconclusive = small, poorly fitted or top-dose-only effect; inactive = flat fitted curve, though single readings scatter.

Legend:
Assay in all cases: qHTS profiling for inhibitors of Plasmodium falciparum proliferation (AID 504749); note: nearly all actives have a fitted effect of over 60% in size
Settings in all cases: P. falciparum in erythrocytes, SYBR Green DNA, 72 h; series mostly up to 28.7 µM
DFO2036 = tested on: DFO2036
Summary of the method: (§1)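 In a 72 h erythrocytic culture (37 C, humidified, 5% CO2) at 2.5% hematocrit and 0.3% starting parasitemia, compounds were tested; SYBR Green I in detergent lysis buffer stained parasite DNA overnight.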

DIV14 = tested on: DIV14
Summary of the method: as §1

DIV17 = tested on: DIV17
Summary of the method: as §1

DIV30 = tested on: DIV30
Summary of the method: as §1

Dd2 = tested on: Dd2
Summary of the method: as §1

ECU = tested on: ECU
Summary of the method: as §1

FAB9 = tested on: FAB9
Summary of the method: as §1

GB4 = tested on: GB4
Summary of the method: as §1

HB3 = tested on: HB3
Summary of the method: as §1

ICS = tested on: ICS
Summary of the method: as §1

JCK = tested on: JCK
Summary of the method: as §1

N140 = tested on: N140
Summary of the method: as §1

P93_24 = tested on: P93_24
Summary of the method: as §1

P94_40 = tested on: P94_40
Summary of the method: as §1

PAD = tested on: PAD
Summary of the method: as §1

PC15 = tested on: PC15
Summary of the method: as §1

PC26 = tested on: PC26
Summary of the method: as §1

PC49 = tested on: PC49
Summary of the method: as §1

SC27B = tested on: SC27B
Summary of the method: as §1

TAB109 = tested on: TAB109
Summary of the method: as §1
Potency is the fitted concentration of half-maximal effect.

Compound	Potency (DFO2036)	Potency (DIV14)	Potency (DIV17)	Potency (DIV30)	Potency (Dd2)	Potency (ECU)	Potency (FAB9)	Potency (GB4)	Potency (HB3)	Potency (ICS)	Potency (JCK)	Potency (N140)	Potency (P93_24)	Potency (P94_40)	Potency (PAD)	Potency (PC15)	Potency (PC26)	Potency (PC49)	Potency (SC27B)	Potency (TAB109)
O=C(O)CCC(=O)C(=O)O	inactive	inactive	inactive	inactive	inactive	inactive	inactive	inactive	inactive	inactive	inactive	inactive	inactive	inactive	inactive	inactive	inactive	inactive	inactive	inactive
CCNC(=O)[C@@H]1CCCN1C(=O)[C@H](CCCN=C(N)N)NC(=O)[C@H](CC(C)C)NC(=O)[C@@H](Cc1c[nH]c2ccccc12)NC(=O)[C@H](Cc1ccc(O)cc1)NC(=O)[C@H](CO)NC(=O)[C@H](Cc1c[nH]c2ccccc12)NC(=O)[C@H](Cc1cnc[nH]1)NC(=O)[C@@H]1CCC(=O)N1	5.62 µM (active)	0.953 µM (active)	0.953 µM (active)	1.69 µM (active)	3.16 µM (active)	1.12 µM (active)	8.91 µM (active)	2.39 µM (active)	11.2 µM (active)	2.24 µM (active)	14.1 µM (active)	4.47 µM (active)	3.16 µM (active)	7.94 µM (active)	2.24 µM (active)	3.55 µM (active)	3.38 µM (active)	2.82 µM (active)	6.31 µM (active)	4.47 µM (active)
CCCCCCC(O)C/C=C/CCCCCCCC(=O)O (stereo unspecified)	inactive	inactive	inactive	inactive	inactive	inactive	inactive	inactive	inactive	inactive	inactive	inactive	inactive	inactive	inactive	inactive	inactive	inactive	inactive	
CCCC(=O)O[C@]1(C(=O)CCl)[C@H](C)C[C@@H]2[C@H]3CCC4=CC(=O)C=C[C@]4(C)[C@@]3(F)C(=O)C[C@@]21C	0.891 µM (active)	6.01 µM (active)	6.75 µM (active)	4.26 µM (active)	3.16 µM (active)	2.51 µM (active)	7.94 µM (active)	2.39 µM (active)	2.82 µM (active)	3.55 µM (active)	10 µM (active)	3.16 µM (active)	3.98 µM (active)	4.47 µM (active)	4.47 µM (active)	3.55 µM (active)	3.01 µM (active)	10 µM (active)	2.82 µM (active)	3.16 µM (active)
CC[N+](C)(C)Cc1ccccc1Br	inactive	inactive	inactive	inactive	inactive	inactive	inactive	inactive	inactive	inactive	inactive	inactive	inactive	inactive	inactive	inactive	inactive	inactive	inactive	inactive
Cc1c(C)c2c(c(C)c1O)CC[C@@](C)(CCC[C@H](C)CCC[C@H](C)CCCC(C)C)O2	inactive	inactive	inactive	inactive	inactive	inactive	inactive	inactive	inactive	inactive	inactive	inactive	inactive	inactive	inactive	inactive	inactive	inactive	inactive	inactive
COc1ccc2c3c1O[C@H]1C[C@@H](O)C=C[C@@]31CCN(C)C2	inactive	inactive	inactive	inactive	inactive	inactive	inactive	inactive	inactive	inactive	inactive	inactive	inactive	inactive	inactive	inactive	inactive	inactive	inactive	inactive
C[C@]12CCC(=O)C=C1CC[C@@H]1[C@@H]2[C@@H](O)C[C@@]2(C)[C@H]1CC[C@]2(O)C(=O)COP(=O)(O)O	inactive	inactive	inactive	inactive	inactive	inactive	inactive	inactive	inactive	inactive	inactive	inactive		inactive	inactive	inactive	inactive	inactive	inactive	inactive
COCC(=O)Nc1cc(Sc2ccccc2)ccc1N=C(NC(=O)OC)NC(=O)OC	inactive	inactive	inactive	inactive	inactive	inactive	inactive	inactive	inactive		inactive	inactive	inactive	inactive	inactive	inactive		inactive	inactive	inactive
CCCCCCCCCCCCCC[n+]1ccc(C)cc1	4.47 µM (active)	1.69 µM (active)	1.9 µM (active)	4.78 µM (active)	2.82 µM (active)	3.16 µM (active)	12.6 µM (active)	1.2 µM (active)	3.55 µM (active)	1.58 µM (active)		7.08 µM (active)	3.55 µM (active)	4.47 µM (active)	3.55 µM (active)	4.47 µM (active)	4.78 µM (active)		3.98 µM (active)	2.24 µM (active)
O=C(O)CN(CCN(CC(=O)O)CC(=O)O)CC(=O)O	inactive	inactive	inactive	inactive	inactive	inactive	inactive	inactive	inactive		inactive	inactive	inactive	inactive	inactive	inactive	inactive	inactive	inactive	inactive
COC(C(=O)C(O)C(C)O)C1Cc2cc3cc(OC4CC(OC5CC(O)C(O)C(C)O5)C(O)C(C)O4)c(C)c(O)c3c(O)c2C(=O)C1OC1CC(OC2CC(OC3CC(C)(O)C(O)C(C)O3)C(O)C(C)O2)C(O)C(C)O1 (stereo unspecified)	0.141 µM (active)	1.51 µM (active)	1.51 µM (active)	3.01 µM (active)	0.1 µM (active)	0.178 µM (active)	1.58 µM (active)	1.35 µM (active)	0.1 µM (active)	0.1 µM (active)		0.199 µM (active)	0.178 µM (active)	0.126 µM (active)	0.224 µM (active)	0.501 µM (active)	2.69 µM (active)	inactive	0.178 µM (active)	0.158 µM (active)
CCCCCCCC/C=C\CCCCCCCC(=O)O	inactive	inactive	inactive	inactive	inactive		inactive	inactive	inactive	inactive	inactive	inactive	inactive	inactive	inactive		inactive	inactive	inactive	
CCOC(=O)C1=C(C)NC(C)=C(C(=O)OCC)C1c1ccccc1C=CC(=O)OC(C)(C)C	11.2 µM (active)	12 µM (active)	15.1 µM (active)	13.5 µM (active)			11.2 µM (active)	10.7 µM (active)	12.6 µM (active)	4.47 µM (active)	inactive	10 µM (active)	7.08 µM (active)			10 µM (active)	10.7 µM (active)		11.2 µM (active)	
CCOc1ccc2c(c1)C(C)=CC(C)(C)N2	inactive	inactive	inactive	inactive	inactive	inactive	inactive	inactive	inactive		inactive	inactive	inactive	inactive	inactive	inactive	inactive	inactive	inactive	inactive
CC(C)=O	inactive	inactive	inactive	inactive	inactive	inactive	inactive	inactive	inactive	inactive	inactive	inactive	inactive		inactive	inactive	inactive	inactive	inactive	inactive
O=C(COc1ccc(Cl)cc1)OCCNC12CC3CC(CC(C3)C1)C2	inactive	inactive	inactive		inactive	inactive	inactive		inactive	inactive	inactive	inactive	inactive	inactive	inactive	inactive	inactive	inactive	inactive	inactive
CC1(C)C(C=C(Cl)Cl)C1C(=O)OCc1cccc(Oc2ccccc2)c1 (stereo unspecified)	inactive	inactive	inactive	inactive		inactive	inactive	inactive	inactive		inactive	inactive	inactive	inactive	inactive	inactive	inactive	inactive	inactive	inactive
Oc1cc(O)c2c(c1)OC(c1ccc(O)c(O)c1)C(O)C2 (stereo unspecified)	inactive	inactive	inactive	inactive	inactive		inactive		inactive	inactive	inactive	inactive	inactive	inactive	inactive	inactive	inactive	inactive	inactive	inactive
CN(C)CCCN1c2ccccc2C(C)(C)c2ccccc21	inactive	8.49 µM (active)	4.78 µM (active)			inactive	inactive		inactive		inactive				inactive			inactive		
CCCCCCCCCCCC[n+]1ccc2ccccc2c1	0.562 µM (active)	0.757 µM (active)	0.953 µM (active)	1.35 µM (active)	0.562 µM (active)	1.26 µM (active)	1.58 µM (active)	0.338 µM (active)	2.51 µM (active)	0.447 µM (active)	12.6 µM (active)	0.708 µM (active)	0.631 µM (active)	0.891 µM (active)	2 µM (active)	2.24 µM (active)	0.953 µM (active)		1.41 µM (active)	0.631 µM (active)
NC(=O)c1ncn(C2OC(CO)C(O)C2O)n1 (stereo unspecified)	inactive	inactive	inactive	inactive	inactive	inactive	inactive		inactive	inactive	inactive	inactive	inactive	inactive	inactive	inactive	inactive	inactive	inactive	inactive
Cc1c(C)c2c(c(C)c1O)CC[C@@](C)(CCC[C@@H](C)CCC[C@@H](C)CCCC(C)C)O2	inactive	inactive	inactive	inactive	inactive	inactive	inactive	inactive	inactive	inactive	inactive	inactive			inactive	inactive	inactive	inactive	inactive	
CC(C)(C)C(=O)OCOC(=O)[C@@H]1N2C(=O)[C@@H](N=CN3CCCCCC3)[C@H]2SC1(C)C	inactive	inactive	inactive	inactive	inactive	inactive	inactive	inactive	inactive	inactive	inactive	inactive	inactive	inactive	inactive	inactive		inactive	inactive	inactive
Nc1c(Br)cc(Br)cc1CNC1CCC(O)CC1 (stereo unspecified)	inactive	inactive	inactive	inactive	inactive	inactive	inactive		inactive		inactive	inactive	inactive	inactive	inactive	inactive	inactive	inactive	inactive	inactive
